The supplement of paper PMC3545927
This is one part of the list. How many sequences the whole screen found active is unknown.

Target: furin, P09958
Test: furin cleavage Z-score vs untreated control; higher = more cleavage, active = 3.5 or more, inactive = 1 or less, 8 variable residues between constant flanks
Procedure, shortened: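 To give the cleavage Z-score, log read counts were set against furin-free reactions, lowess-adjusted and scaled by median absolute deviation. These counts came from PCR adapter-tagged, sequenced DNA released when purified furin cut 8-mer peptides fused to a cDNA oligonucleotide and held on magnetic beads by their N-terminus. Digests were 0.01 ml, 1:10 enzyme:substrate, in 50 mM HEPES pH 7.5 with CaCl2 and NaCl, for 7.5, 15 or 30 min.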

furin, P09958, sequence (P09958 whole entry): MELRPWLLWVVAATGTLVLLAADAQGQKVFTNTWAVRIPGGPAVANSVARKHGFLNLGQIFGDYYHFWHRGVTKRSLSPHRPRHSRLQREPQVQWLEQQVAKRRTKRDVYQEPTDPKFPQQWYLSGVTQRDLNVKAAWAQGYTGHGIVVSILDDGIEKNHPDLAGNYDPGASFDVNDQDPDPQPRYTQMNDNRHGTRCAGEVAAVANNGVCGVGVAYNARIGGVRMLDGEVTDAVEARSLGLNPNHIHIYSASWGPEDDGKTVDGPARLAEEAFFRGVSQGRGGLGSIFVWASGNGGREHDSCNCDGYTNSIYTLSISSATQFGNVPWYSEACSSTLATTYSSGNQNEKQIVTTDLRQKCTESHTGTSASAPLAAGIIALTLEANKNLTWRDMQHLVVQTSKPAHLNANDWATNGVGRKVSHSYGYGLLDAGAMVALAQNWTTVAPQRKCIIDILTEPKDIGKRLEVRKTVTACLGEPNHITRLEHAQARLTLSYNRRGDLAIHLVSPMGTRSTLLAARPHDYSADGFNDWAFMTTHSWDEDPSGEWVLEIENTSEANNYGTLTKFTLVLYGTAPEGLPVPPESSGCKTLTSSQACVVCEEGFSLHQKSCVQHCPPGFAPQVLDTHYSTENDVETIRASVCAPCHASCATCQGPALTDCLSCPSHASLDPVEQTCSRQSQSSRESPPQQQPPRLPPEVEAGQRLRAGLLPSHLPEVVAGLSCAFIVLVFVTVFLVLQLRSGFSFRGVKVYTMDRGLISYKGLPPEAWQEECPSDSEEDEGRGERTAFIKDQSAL

CAMEECSQHIAGNASASA [HC1764]
furin cleavage Z-score (7.5 min): -0.598 (inactive) | furin cleavage Z-score (15 min): 0.0833 (inactive) | furin cleavage Z-score (30 min): 0.396 (inactive)

CAMRSPVFTDAGNASASA [HC763]
furin cleavage Z-score (7.5 min): 0.639 (inactive) | furin cleavage Z-score (15 min): -0.615 (inactive) | furin cleavage Z-score (30 min): -0.411 (inactive)

CAFDVVCCSMAGNASASA [HC2107]
furin cleavage Z-score (7.5 min): -0.364 (inactive) | furin cleavage Z-score (15 min): 0.607 (inactive) | furin cleavage Z-score (30 min): -0.057 (inactive)

CAGERPSGMFAGNASASA [HC913]
furin cleavage Z-score (7.5 min): 1.14 | furin cleavage Z-score (15 min): -1.35 (inactive) | furin cleavage Z-score (30 min): -0.577 (inactive)

CATTPCSLSWAGNASASA [HC1885]
furin cleavage Z-score (7.5 min): 1.37 | furin cleavage Z-score (15 min): 1.04 | furin cleavage Z-score (30 min): 0.14 (inactive)

CARGRRSRRAAGNASASA [FS-1062]
furin cleavage Z-score (7.5 min): 5.6 (active) | furin cleavage Z-score (15 min): 4.73 (active) | furin cleavage Z-score (30 min): 4.94 (active)

CARGRRSHDPAGNASASA [FS-2674]
furin cleavage Z-score (7.5 min): 0.899 (inactive) | furin cleavage Z-score (15 min): 3.42 | furin cleavage Z-score (30 min): 3.55 (active)

CARGRRQKQNAGNASASA [FS-2418]
furin cleavage Z-score (7.5 min): 0.749 (inactive) | furin cleavage Z-score (15 min): 0.513 (inactive) | furin cleavage Z-score (30 min): 0.917 (inactive)

CARGRRGMKDAGNASASA [FS-2394]
furin cleavage Z-score (7.5 min): 0.884 (inactive) | furin cleavage Z-score (15 min): 1.5 | furin cleavage Z-score (30 min): 2.14

CARGRRQPIPAGNASASA [HC190]
furin cleavage Z-score (7.5 min): 0.155 (inactive) | furin cleavage Z-score (15 min): -0.409 (inactive) | furin cleavage Z-score (30 min): -0.134 (inactive)

CARPIRSRRAAGNASASA [FS-1563]
furin cleavage Z-score (7.5 min): 11.5 (active) | furin cleavage Z-score (15 min): 11.2 (active) | furin cleavage Z-score (30 min): 9.54 (active)

CACPAGHAVGAGNASASA [HC746]
furin cleavage Z-score (7.5 min): -0.805 (inactive) | furin cleavage Z-score (15 min): -1.77 (inactive) | furin cleavage Z-score (30 min): 0.00889 (inactive)

CAPLGNWFGCAGNASASA [HC433]
furin cleavage Z-score (7.5 min): 1.65 | furin cleavage Z-score (15 min): 0.567 (inactive) | furin cleavage Z-score (30 min): 1.54

CAHSSRLKRLAGNASASA [FS-1011]
furin cleavage Z-score (7.5 min): 6.44 (active) | furin cleavage Z-score (15 min): 7.96 (active) | furin cleavage Z-score (30 min): 7.66 (active)

CAVKSRLKRLAGNASASA [FS-890]
furin cleavage Z-score (7.5 min): 9.42 (active) | furin cleavage Z-score (15 min): 12 (active) | furin cleavage Z-score (30 min): 9.55 (active)

CAIKSLTERLAGNASASA [HC1497]
furin cleavage Z-score (7.5 min): -0.222 (inactive) | furin cleavage Z-score (15 min): -0.416 (inactive) | furin cleavage Z-score (30 min): -0.246 (inactive)

CADGMEECSQAGNASASA [HC1816]
furin cleavage Z-score (7.5 min): -0.375 (inactive) | furin cleavage Z-score (15 min): 0.927 (inactive) | furin cleavage Z-score (30 min): 0.477 (inactive)

CAMSECSQHLAGNASASA [HC1697]
furin cleavage Z-score (7.5 min): 0.222 (inactive) | furin cleavage Z-score (15 min): 0.351 (inactive) | furin cleavage Z-score (30 min): 1.22

CAMEECSCHLAGNASASA [HC1740]
furin cleavage Z-score (7.5 min): 0.898 (inactive) | furin cleavage Z-score (15 min): -0.945 (inactive) | furin cleavage Z-score (30 min): 0.106 (inactive)

CALDSFDPLVAGNASASA [HC1287]
furin cleavage Z-score (7.5 min): 0.861 (inactive) | furin cleavage Z-score (15 min): 0.184 (inactive) | furin cleavage Z-score (30 min): 1.88

CALEGEPGDPAGNASASA [HC1356]
furin cleavage Z-score (7.5 min): -0.565 (inactive) | furin cleavage Z-score (15 min): 0.288 (inactive) | furin cleavage Z-score (30 min): 0.927 (inactive)

CALNEIKKRFAGNASASA [FS-352]
furin cleavage Z-score (7.5 min): 0.841 (inactive) | furin cleavage Z-score (15 min): -1.42 (inactive) | furin cleavage Z-score (30 min): -0.561 (inactive)

CAGSIRKKRFAGNASASA [FS-1457]
furin cleavage Z-score (7.5 min): 6.25 (active) | furin cleavage Z-score (15 min): 7.01 (active) | furin cleavage Z-score (30 min): 6.64 (active)

CAKMRRKKRFAGNASASA [FS-1459]
furin cleavage Z-score (7.5 min): 7.33 (active) | furin cleavage Z-score (15 min): 9.76 (active) | furin cleavage Z-score (30 min): 8.97 (active)

CAYKRYISWCAGNASASA [HC578]
furin cleavage Z-score (7.5 min): 0.0156 (inactive) | furin cleavage Z-score (15 min): 0.474 (inactive) | furin cleavage Z-score (30 min): 1.13

CANLKCPCQVAGNASASA [HC1215]
furin cleavage Z-score (7.5 min): -0.928 (inactive) | furin cleavage Z-score (15 min): -0.942 (inactive) | furin cleavage Z-score (30 min): -0.8 (inactive)

CASQQRQYRSAGNASASA [FS-564]
furin cleavage Z-score (7.5 min): 2.45 | furin cleavage Z-score (15 min): 5.55 (active) | furin cleavage Z-score (30 min): 5.41 (active)

CASQFRSKRSAGNASASA [FS-1085]
furin cleavage Z-score (7.5 min): 9.98 (active) | furin cleavage Z-score (15 min): 9.45 (active) | furin cleavage Z-score (30 min): 7.11 (active)

CASSTRSKRSAGNASASA [FS-874]
furin cleavage Z-score (7.5 min): 11.9 (active) | furin cleavage Z-score (15 min): 11.3 (active) | furin cleavage Z-score (30 min): 10 (active)

CAMSTWSKRSAGNASASA [FS-464]
furin cleavage Z-score (7.5 min): 0.45 (inactive) | furin cleavage Z-score (15 min): 1.32 | furin cleavage Z-score (30 min): 1.43

CAFWVRSKRSAGNASASA [FS-590]
furin cleavage Z-score (7.5 min): 9.47 (active) | furin cleavage Z-score (15 min): 8.07 (active) | furin cleavage Z-score (30 min): 7.6 (active)

CAASLAGTHGAGNASASA [HC539]
furin cleavage Z-score (7.5 min): 0.00941 (inactive) | furin cleavage Z-score (15 min): 3.06 | furin cleavage Z-score (30 min): 1.2

CADTPCSAHLAGNASASA [HC2471]
furin cleavage Z-score (7.5 min): -1.99 (inactive) | furin cleavage Z-score (15 min): -1.52 (inactive) | furin cleavage Z-score (30 min): -0.796 (inactive)

CALLLTTTQWAGNASASA [HC493]
furin cleavage Z-score (7.5 min): -0.815 (inactive) | furin cleavage Z-score (15 min): -0.0284 (inactive) | furin cleavage Z-score (30 min): 0.00617 (inactive)

CATTPCSGSIAGNASASA [HC1924]
furin cleavage Z-score (7.5 min): -0.658 (inactive) | furin cleavage Z-score (15 min): -0.276 (inactive) | furin cleavage Z-score (30 min): -1.61 (inactive)

CAEVPCHMPSAGNASASA [HC2366]
furin cleavage Z-score (7.5 min): 0.437 (inactive) | furin cleavage Z-score (15 min): 1.57 | furin cleavage Z-score (30 min): 0.743 (inactive)

CAPSLKATCTAGNASASA [HC1265]
furin cleavage Z-score (7.5 min): 0.563 (inactive) | furin cleavage Z-score (15 min): 1.42 | furin cleavage Z-score (30 min): 0.215 (inactive)

CATGPCTPLPAGNASASA [HC1194]
furin cleavage Z-score (7.5 min): -0.592 (inactive) | furin cleavage Z-score (15 min): -0.46 (inactive) | furin cleavage Z-score (30 min): 0.602 (inactive)

CADIINGLPVAGNASASA [HC658]
furin cleavage Z-score (7.5 min): -0.191 (inactive) | furin cleavage Z-score (15 min): -0.925 (inactive) | furin cleavage Z-score (30 min): -0.966 (inactive)

CAMEECSHHLAGNASASA [HC1735]
furin cleavage Z-score (7.5 min): 0.695 (inactive) | furin cleavage Z-score (15 min): -0.107 (inactive) | furin cleavage Z-score (30 min): -0.123 (inactive)

CAEKERSKRSAGNASASA [FS-1626]
furin cleavage Z-score (7.5 min): 9.14 (active) | furin cleavage Z-score (15 min): 7.38 (active) | furin cleavage Z-score (30 min): 7.92 (active)

CAELNRSKRSAGNASASA [FS-927]
furin cleavage Z-score (7.5 min): 10.6 (active) | furin cleavage Z-score (15 min): 9.86 (active) | furin cleavage Z-score (30 min): 8.24 (active)

CASKERSKRSAGNASASA [FS-1568]
furin cleavage Z-score (7.5 min): 12.6 (active) | furin cleavage Z-score (15 min): 10.6 (active) | furin cleavage Z-score (30 min): 9.24 (active)

CASSARNKRSAGNASASA [FS-94]
furin cleavage Z-score (7.5 min): 11.8 (active) | furin cleavage Z-score (15 min): 11.6 (active) | furin cleavage Z-score (30 min): 8.13 (active)

CAELNRSKKDAGNASASA [FS-232]
furin cleavage Z-score (7.5 min): 0.785 (inactive) | furin cleavage Z-score (15 min): 0.28 (inactive) | furin cleavage Z-score (30 min): 0.715 (inactive)
